# Results filed as inconclusive are left out. Entries that show only a call come without a potency. A number with no mark means an inactive call. Calls of active or inactive are those of the source. Calls follow the shape of the dose curve; as a rule, active = well fitted curve in the direction sought with a large enough effect; inconclusive = small, poorly fitted or top-dose-only effect, or another doubt; inactive = no such curve, though single readings can be large; an effect the other way counts as inactive or inconclusive.
# Tests used:
# [1] = Primary qHTS for inhibitors of La Crosse Virus (LACV) - induced cell death in SH-SY5Y cells (AID 1508616);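 also: top concentration of the series differs between compounds; higher means more rescue of cells from virus-induced death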
# Summary of the method: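 Screening measures cell viability in LACV-infected SH-SY5Y cultures. Compound was added before virus (0.01 MOI), and ATP was detected by luminescence 6 days later.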
# [2] = molecular target: Calcium and integrin-binding protein 1 (Homo sapiens) (UniProt Q99828); test: Primary qHTS for Identification of Calcium Integrin Binding Protein 1 (CIB1) Competitor (AID 1508620);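 also: GST tagged CIB1 binding a fluorescein labelled alphaIIb integrin peptide tracer; top concentration of the series differs between compounds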
# Calcium and integrin-binding protein 1 (Homo sapiens), sequence (Q99828 whole entry, looked up): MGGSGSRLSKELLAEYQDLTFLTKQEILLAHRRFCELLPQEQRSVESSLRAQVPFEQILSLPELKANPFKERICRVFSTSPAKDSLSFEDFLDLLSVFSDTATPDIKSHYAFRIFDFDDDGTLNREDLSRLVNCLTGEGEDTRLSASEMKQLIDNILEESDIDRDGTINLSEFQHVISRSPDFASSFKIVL
# Summary of the method: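 Fluorescence polarization competition: CIB1-GST (1 uM final) preincubated with compound 15 min at room temperature, then FITC-labeled alphaIIb peptide (100 nM final) added for another 15 min. Polarization read at Ex 480/Em 540.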
# [3] = Primary qHTS for small molecule stabilizers of the endoplasmic reticulum resident proteome: Secreted ER Calcium Modulated Protein (SERCaMP) assay (AID 1508630)
# Summary of the method: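 The SH-SY5Y reporter protocol was run at 3 concentrations up to 38.3 uM (primary) or 11 concentrations (follow-up): 16 h compound, 100 nM thapsigargin for 4 h, then extracellular luciferase luminescence.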
# [4] = Counterscreen qHTS for small molecule stabilizers of the endoplasmic reticulum resident proteome: GLuc-NoTag assay (AID 1508627); also: series mostly up to about 76 µM
# Summary of the method: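 Secreted GLuc lacking the SERCaMP modification is measured in SH-SY5Y cells exposed to compound for 19 h and then to thapsigargin (100 nM, 4 h) to deplete ER calcium; hits retested at 11 concentrations, up to 76.6 uM.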
# [5] = Confirmatory qHTS for small molecule stabilizers of the endoplasmic reticulum resident proteome: Secreted ER Calcium Modulated Protein (SERCaMP) assay (AID 1508628); also: nearly all actives have a fitted effect of over 40% in size; also: potency is read from the fitted curve at half-maximal effect
# Summary of the method: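 GLuc-SERCaMP-expressing SH-SY5Y cells, pretreated 16 h with compound, are challenged with thapsigargin to empty ER calcium stores; after 4 h, coelenterazine is added directly to the medium and luminescence is imaged.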
# [6] = Cell Viability qHTS for small molecule stabilizers of the endoplasmic reticulum resident proteome (AID 1508629); details: cell viability counter-screen, 100 nM thapsigargin for final 4 h;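 also: compound exposure about 46 h in total before the viability read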; also: potency is read from the fitted curve at half-maximal effect;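 as to max response: human SH-SY5Y neuroblastoma cells carrying the GLuc-SERCaMP reporter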
structure (smiles),measurement,setting,value
Cc1cc2c(cc1CC(=O)c1sccc1S(=O)(=O)Nc1onc(C)c1Cl)OCO2,Potency,[1],inactive
same,Potency,[2],inactive
same,Potency,[3],inactive
Nc1ccc(C(=O)O)cc1,Potency,[1],inactive
same,Potency,[2],inactive
same,Potency,[3],inactive
CCCOC(C(=O)OC1CCN(C)CC1)(c1ccccc1)c1ccccc1,Potency,[1],inactive
same,Potency,[2],inactive
same,outcome,[4],inactive
Oc1c(Cl)cc(Cl)cc1Sc1cc(Cl)cc(Cl)c1O,Potency,[1],inactive
same,Potency,[2],inactive
same,Potency,[3],inactive
CN(C)C(=S)SC(=S)N(C)C,Potency,[1],inactive
same,Potency,[2],inactive
same,outcome,[4],inactive
same,Potency,[5],inactive
CC(=O)OCC(=O)[C@@]12OC(C)(C)O[C@@H]1C[C@H]1[C@@H]3C[C@H](F)C4=CC(=O)C=C[C@]4(C)[C@@]3(F)[C@@H](O)C[C@@]12C,Potency,[1],inactive
same,Potency,[2],inactive
same,Potency,[3],inactive
O=C(O)CNC(=O)c1ccccc1,Potency,[1],inactive
same,Potency,[2],inactive
same,Potency,[3],inactive
O=c1[nH]c(=O)n([C@H]2CCCO2)cc1F,Potency,[1],inactive
same,Potency,[2],inactive
CN1CCCC(CC2c3ccccc3Sc3ccccc32)C1 (stereo unspecified),Potency,[1],inactive
same,Potency,[2],inactive
same,Potency,[5],22.4 µM (active)
same,max response,[6],-16.7%
C#C[C@]1(O)CC[C@H]2[C@@H]3CCc4cc(OC5CCCC5)ccc4[C@H]3CC[C@@]21C,Potency,[1],inactive
same,Potency,[2],inactive
same,Potency,[3],inactive
Clc1ccc2c(c1)CCc1cccnc1C2=C1CCNCC1,Potency,[1],inactive
same,Potency,[2],inactive
same,Potency,[3],inactive
CC(=O)CC(c1ccc([N+](=O)[O-])cc1)c1c(O)c2ccccc2oc1=O (stereo unspecified),Potency,[1],inactive
same,Potency,[2],inactive
same,Potency,[3],inactive
CC(=O)Oc1ccc(C(c2ccc(OC(C)=O)cc2)c2ccccn2)cc1,Potency,[1],inactive
same,Potency,[2],inactive
same,Potency,[3],inactive
CN(C)CCCOc1nn(Cc2ccccc2)c2ccccc12,Potency,[1],inactive
same,Potency,[2],inactive
same,Potency,[3],inactive
CCCC(=O)O[C@]1(C(=O)CO)CC[C@H]2[C@@H]3CCC4=CC(=O)CC[C@]4(C)[C@H]3[C@@H](O)C[C@@]21C,Potency,[1],inactive
same,Potency,[2],inactive
same,Potency,[3],inactive
CC(=O)c1ccc2c(c1)N(CCCN1CCC(CCO)CC1)c1ccccc1S2,Potency,[1],inactive
same,Potency,[2],inactive
same,outcome,[4],inactive
COc1c2occc2c(OC)c2c(=O)cc(C)oc12,Potency,[1],inactive
same,Potency,[2],inactive
same,Potency,[3],inactive
COC1=CC(=O)C[C@@H](C)[C@]12Oc1c(Cl)c(OC)cc(OC)c1C2=O,Potency,[1],inactive
same,Potency,[2],inactive
same,Potency,[3],inactive
Cc1c(C)n(Cc2ccccc2)c2ccc(C(=O)OCCN(C)C)cc12,Potency,[1],inactive
same,Potency,[2],inactive
same,Potency,[3],inactive
CC1=C(C(=O)OC(C)C)C(c2cccc([N+](=O)[O-])c2)C(C(=O)OC2CN(C(c3ccccc3)c3ccccc3)C2)=C(N)N1 (stereo unspecified),Potency,[1],inactive
same,Potency,[2],inactive
same,Potency,[5],28.2 µM (active)
same,max response,[6],-0.744%
O=C(CCN1CCC(c2ccccc2)C1)c1ccc2c(c1)OCCO2 (stereo unspecified),Potency,[1],inactive
same,Potency,[2],inactive
same,Potency,[3],inactive
C/C=C(/C(=C/C)c1ccc(O)cc1)c1ccc(O)cc1,Potency,[1],inactive
same,Potency,[2],inactive
same,Potency,[3],inactive
Cc1cccc(C)c1NC(=O)CN1CCN(CCCC(c2ccc(F)cc2)c2ccc(F)cc2)CC1,Potency,[1],inactive
same,Potency,[2],inactive
same,Potency,[3],inactive
CC(C)NC[C@@H](O)COc1cccc2ccccc12,Potency,[1],inactive
same,Potency,[2],inactive
same,Potency,[3],inactive
NCCc1ccn[nH]1,Potency,[1],inactive
same,Potency,[2],inactive
same,Potency,[3],inactive
CC(C)(Oc1ccc(Cl)cc1)C(=O)O,Potency,[1],inactive
same,Potency,[2],inactive
same,Potency,[3],inactive
c1ccc(-c2ccc(C(c3ccccc3)n3ccnc3)cc2)cc1 (stereo unspecified),Potency,[1],inactive
same,Potency,[2],inactive
same,Potency,[5],inactive
c1ccc(CNCCNCc2ccccc2)cc1,Potency,[1],inactive
same,Potency,[2],inactive
same,Potency,[3],inactive
C[C@@H]1CN(CCCn2c3ccccc3c3ccccc32)C[C@H](C)N1,Potency,[1],inactive
same,Potency,[2],inactive
same,Potency,[5],inactive
same,Potency,[6],31.6 µM (active)
CC(C)N=C(N)/N=C(\N)Nc1ccc(Cl)cc1,Potency,[1],inactive
same,Potency,[2],inactive
same,outcome,[4],inactive
CCOc1ccc(Cc2nccc3cc(OCC)c(OCC)cc23)cc1OCC,Potency,[1],inactive
same,Potency,[2],inactive
same,Potency,[3],inactive
NC[C@H]1O[C@H](O[C@H]2[C@H](O[C@@H]3O[C@H](CO)[C@@H](O)[C@H]3O)C(O)[C@H](N)C[C@@H]2N)[C@H](N)[C@@H](O)[C@@H]1O (stereo partly specified),activity change,[1],-8.96% [at 0.858 µM]
same,Potency,[2],inactive
same,"activity change, negative = inhibition",[3],-22.5% [at 7.35 µM]
CCN1CCC[C@H]1CNC(=O)c1c(OC)ccc(Br)c1OC,Potency,[1],inactive
same,Potency,[2],inactive
same,Potency,[3],inactive
COc1cc(C(=S)N2CCOCC2)cc(OC)c1OC,Potency,[1],inactive
same,Potency,[2],inactive
same,Potency,[3],inactive
Cc1c(F)c(N2CCNC(C)C2)cc2c1c(=O)c(C(=O)O)cn2C1CC1 (stereo unspecified),Potency,[1],inactive
same,Potency,[2],inactive
same,Potency,[3],inactive
CC1=C(C(=O)O)N2C(=O)[C@@H](NC(=O)[C@H](N)c3ccc(O)cc3)[C@H]2SC1,Potency,[1],inactive
same,Potency,[2],inactive
same,Potency,[3],inactive

# Source: PubChem BioAssay (NCATS)
